The panel holds about 83,000 compounds, 20% with a hit somewhere; the sample as a whole holds those more often.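 The endpoint reported here, percent growth, reads 100 for growth as untreated, 0 for no net growth and -100 for all cells dead.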 Calls of active or inactive are those of the source. Rule for the calls: active = growth percent below 10; inactive = the rest.
How the values were obtained:
Assay in all cases: NCI-60 one-dose screen, 48 h (100 = growth as untreated, 0 = no growth, -100 = all killed)
Conditions in all cases: 10 µM unless noted
DU-145 prostate = system: DU-145 prostate
K-562 leukemia = system: K-562 leukemia
MALME-3M melanoma = system: MALME-3M melanoma
MDA-MB-231 breast = system: MDA-MB-231 breast
RXF 393 renal = system: RXF 393 renal
SF-268 CNS = system: SF-268 CNS
SF-295 CNS = system: SF-295 CNS
SF-539 CNS = system: SF-539 CNS
UACC-257 melanoma = system: UACC-257 melanoma
M14 melanoma = system: M14 melanoma

Row | Compound | growth (DU-145 prostate) | growth (K-562 leukemia) | growth (MALME-3M melanoma) | growth (MDA-MB-231 breast) | growth (RXF 393 renal) | growth (SF-268 CNS) | growth (SF-295 CNS) | growth (SF-539 CNS) | growth (UACC-257 melanoma) | growth (M14 melanoma)
1 | COc1ccc(/C(=C\c2cc(OC)c(OC)c(OC)c2)C(=O)N2CCNCC2)cc1 | 112% (inactive) | 92.4% (inactive) | 108% (inactive) | 102% (inactive) | 99.2% (inactive) | 103% (inactive) | 104% (inactive) | 102% (inactive) | 91.3% (inactive) | 99% (inactive)
2 | Cc1cc(C)c2c(NC(=O)Nc3ccc(Cl)c(Cl)c3)n[nH]c2n1 | 105% (inactive) | 91% (inactive) | 90.4% (inactive) | 104% (inactive) | 105% (inactive) | 103% (inactive) | 93.4% (inactive) | 112% (inactive) | 110% (inactive) | 109% (inactive)
3 | Oc1c(C(c2ccc(F)cc2)N2CCCCC2)ccc2cncnc12 (centres undefined) | 23.3% (inactive) | 10.4% (inactive) | 3.63% (active) | 14.4% (inactive) | 31.1% (inactive) | 20.9% (inactive) | -1.59% (active) | 13.9% (inactive) | 0.316% (active) | 15.7% (inactive)
4 | COc1ccc(OC)c(Nc2nc(-c3c(C)nc4sccn34)cs2)c1 | 81.7% (inactive) | 27.8% (inactive) | 88.9% (inactive) | 71.1% (inactive) | 83.5% (inactive) | 102% (inactive) | 52.8% (inactive) | 75.7% (inactive) | 81% (inactive) | 78.6% (inactive)
5 | Cc1ccc(C2CC(c3cccs3)=NN2c2ccc(S(N)(=O)=O)cc2)s1 (centres undefined) | 99.2% (inactive) | 77.9% (inactive) | 79.4% (inactive) | 91.6% (inactive) | 93.1% (inactive) | 96.5% (inactive) | 98.3% (inactive) | 104% (inactive) | 36.3% (inactive) | 81.9% (inactive)
6 | O=C(Nc1ccc(Oc2ccc(Nc3nc4ccccc4s3)cc2)cc1)Nc1ccc(Cl)c(C(F)(F)F)c1 | 9.51% (active) | 6.86% (active) | 2.78% (active) | -65.5% (active) | 8.85% (active) | 18.5% (inactive) | 5.6% (active) | 9.29% (active) | -11.6% (active) | -4.56% (active)
7 | O=Cc1ccc2nc(C(Cl)(Cl)Cl)ccc2c1 | 102% (inactive) | 121% (inactive) | 91.4% (inactive) | 108% (inactive) | 94.7% (inactive) | 107% (inactive) | 97.2% (inactive) | 98.8% (inactive) | 103% (inactive) | 81.6% (inactive)
8 | F | 49.5% [6.87 mM] (inactive) | 60.9% [6.87 mM] (inactive) | -28.9% [6.87 mM] (active) | 5.12% [6.87 mM] (active) | 23.9% [6.87 mM] (inactive) | 40.9% [6.87 mM] (inactive) | 2.46% [6.87 mM] (active) | -13% [6.87 mM] (active) | 0.483% [6.87 mM] (active) | -23.4% [6.87 mM] (active)
9 | O=c1cc(N2CCOCC2)oc2c(-c3ccc4c(c3)OCCO4)csc12 | 22.8% (inactive) | 25.6% (inactive) | -3.44% (active) | 20.3% (inactive) | -22.5% (active) | 29.8% (inactive) | 0.878% (active) | 3.65% (active) | 18.6% (inactive) | 12.3% (inactive)
10 | CN1CCN(Cc2ccc(NC(=O)c3cncc(C#Cc4cnc5cccnn45)c3)cc2C(F)(F)F)CC1 | 3.43% (active) | 2.91% (active) | -46.5% (active) | -14.4% (active) | -56.3% (active) | -27.9% (active) | 28.6% (inactive) | -47.9% (active) | 3.46% (active) | -33.5% (active)
11 | NC(N)=N/N=C/c1ccccc1 | 105% (inactive) | 96.1% (inactive) | 102% (inactive) | 92.9% (inactive) | 101% (inactive) | 103% (inactive) | 88.3% (inactive) | 98% (inactive) | 93.9% (inactive) | 103% (inactive)
12 | C=C(C)C1CCC2(C(=O)O)CCC3(C)C(CCC4C5(C)CCC(O)C(C)(C)C5CCC43C)C12 (centres undefined) | -55.5% (active) | -34.1% (active) | -17.4% (active) | -8.05% (active) | -68.8% (active) | 16.3% (inactive) | -14.8% (active) | -54.1% (active) | -17.2% (active) | -49.9% (active)
13 | O=[N+]([O-])c1cc(F)c2cccnc2c1O | 121% (inactive) | 109% (inactive) | 103% (inactive) | 99.5% (inactive) | 148% (inactive) | 106% (inactive) | 110% (inactive) | 91% (inactive) | 115% (inactive) | 88.5% (inactive)
14 | CC[C@H](Nc1nc(N)nc(N)c1Cl)c1nc2cccc(NCc3ccc(C(=O)NO)cc3)c2c(=O)n1-c1ccccc1 | -0.88% (active) | 3.11% (active) | 20.2% (inactive) | -10.8% (active) | -52.5% (active) | 4.81% (active) | 13.2% (inactive) | -74.2% (active) | -0.0784% (active) | -13% (active)
15 | Cc1ccc(NC(=O)c2[nH]c(SCCN(C)C)nc2-c2ccc(F)cc2)cc1C#Cc1cnc2cccnn12 | -19% (active) | -37.3% (active) | -9.58% (active) | -7.2% (active) | -61.6% (active) | -23.4% (active) | 93.1% (inactive) | -84.4% (active) | 12.7% (inactive) | -75.1% (active)
16 | COc1ccc(NC(=O)/C=C/c2ccc(Cl)c(Cl)c2)cn1 | 96.7% (inactive) | 58% (inactive) | 92% (inactive) | 95% (inactive) | 89.4% (inactive) | 95.7% (inactive) | 84.5% (inactive) | 98.2% (inactive) | 79.9% (inactive) | 95.9% (inactive)
17 | O=C(CI)NCCNc1cccc2c(S(=O)(=O)O)cccc12 | 96.3% (inactive) | 110% (inactive) | 103% (inactive) | 93.5% (inactive) | 101% (inactive) | 93.3% (inactive) | 98.5% (inactive) | 105% (inactive) | 108% (inactive) | 98.4% (inactive)
18 | Cc1cc(C)cc(NC(=O)Cn2nncc2CN2C(=O)CSC2=O)c1 | 109% (inactive) | 101% (inactive) | 100% (inactive) | 97.5% (inactive) | 113% (inactive) | 101% (inactive) | 103% (inactive) | 94.7% (inactive) | 97.3% (inactive) | 106% (inactive)
19 | COc1c(B(O)O)cccc1-c1nc2c(F)cc3n[nH]c(C)c3c2c2c1CCCC2 | 15% (inactive) | 17.8% (inactive) | 55.9% (inactive) | 25.5% (inactive) | -19.3% (active) | 17.5% (inactive) |  | 4.1% (active) | 18.8% (inactive) | 41.1% (inactive)
20 | Nc1nc(N)c2c(n1)NC(c1sc(Cl)nc1Cl)CC(c1ccc3c(c1)OCO3)=N2 (centres undefined) | 35.3% (inactive) | 16.9% (inactive) | 28.8% (inactive) | 48.8% (inactive) | -1.6% (active) | 38.8% (inactive) | 18.5% (inactive) | -14.9% (active) | 39.2% (inactive) | 18.1% (inactive)
21 | CC(C)c1ccc(Cn2ccc3c4c(N)nc(NC5CC5)nc4ccc32)cc1 | -89.5% (active) | -69.7% (active) | -91.6% (active) | -89.6% (active) | -90.9% (active) | -77.6% (active) | -82.8% (active) | -91.5% (active) | -77.8% (active) | -86.2% (active)
22 | COc1cc2nccc(Oc3ccc(NC(=O)C4(C(=O)Nc5ccc(F)cc5)CC4)cc3)c2cc1O | 77.7% (inactive) | 9.3% (active) | 64% (inactive) | 71% (inactive) | 58.5% (inactive) | 65.8% (inactive) | 35.2% (inactive) | 24.5% (inactive) | 71.5% (inactive) | 49.5% (inactive)
23 | Cc1cc(C)c(C#N)c(SCC(=O)c2sc3c(C#N)c(C)cc(C)[n+]3c2[O-])n1 | -6.34% (active) | 5.26% (active) | 17.5% (inactive) | 15.2% (inactive) | -21.5% (active) | 22.9% (inactive) | -52.3% (active) | -11.3% (active) | 51.9% (inactive) | 12.2% (inactive)
24 | Cc1cc(C)c([O-])c(CN(C)CCN(C)Cc2cc(C)cc(C)c2[O-])c1.O=C([O-])c1cccc(C(=O)[O-])n1.[Ti+4] | 33.8% (inactive) | -1.84% (active) | -45.7% (active) | 44.6% (inactive) | -43.5% (active) | 23.9% (inactive) | 12.8% (inactive) | 7.18% (active) | 19.8% (inactive) | -49.8% (active)
25 | C=CCn1c(C)nc2cc(Nc3nc(N4CCCC4)nc4nc[nH]c34)ccc21 | 48.2% (inactive) | -9.1% (active) | -29.3% (active) | -25% (active) | 54.4% (inactive) | 29.3% (inactive) | 31.2% (inactive) | -18.7% (active) | 60.9% (inactive) | 28.8% (inactive)

Reference: PubChem BioAssay (NCI)
